# In PubChem BioAssay (NCATS):
# Records with an inconclusive call do not appear. Entries that show only a call come without a potency. Calls of active or inactive are those of the source. Unless noted, calls come from the whole dose curve; as a rule, active = well fitted curve in the direction sought with a large enough effect; inconclusive = small, poorly fitted or top-dose-only effect, or another doubt; inactive = no such curve, though single readings can be large; an effect the other way counts as inactive or inconclusive.
# Assays:
# [1] = qHTS profiling for inhibitors of Plasmodium falciparum proliferation (AID 504749); note: potency is the fitted concentration of half-maximal effect; for all read-outs here: nearly all actives have a fitted effect of over 60% in size; settings: P. falciparum in erythrocytes, SYBR Green DNA, 72 h; for activity, negative = inhibition: at 28.7 µM (top of the series)
# Outline: (§1)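 Each compound contacts P. falciparum-infected red blood cells for 72 h at 37 C; lysis buffer (Tris, EDTA, saponin, Triton X, SYBR Green I) is added and fluorescence measured next morning; values normalized to controls.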
# [2] = system: 3D7; experiment: as above; settings: P. falciparum in erythrocytes, SYBR Green DNA, 72 h; series mostly up to 28.7 µM
# Outline: as §1
# [3] = system: 7G8; experiment: as above; settings: P. falciparum in erythrocytes, SYBR Green DNA, 72 h; series mostly up to 28.7 µM
# Outline: as §1
# [4] = system: AA1029; experiment: as above; settings: P. falciparum in erythrocytes, SYBR Green DNA, 72 h; series mostly up to 28.7 µM
# Outline: as §1
# [5] = system: AS120; experiment: as above; settings: P. falciparum in erythrocytes, SYBR Green DNA, 72 h; series mostly up to 28.7 µM
# Outline: as §1
# [6] = system: ATS189; experiment: as above; settings: P. falciparum in erythrocytes, SYBR Green DNA, 72 h; series mostly up to 28.7 µM
# Outline: as §1
# [7] = system: ATS95; experiment: as above; settings: P. falciparum in erythrocytes, SYBR Green DNA, 72 h; series mostly up to 28.7 µM
# Outline: as §1
# [8] = system: C2A; experiment: as above; settings: P. falciparum in erythrocytes, SYBR Green DNA, 72 h; series mostly up to 28.7 µM
# Outline: as §1
# [9] = system: CP185; experiment: as above; settings: P. falciparum in erythrocytes, SYBR Green DNA, 72 h; series mostly up to 28.7 µM
# Outline: as §1
# [10] = system: CP191; experiment: as above; settings: P. falciparum in erythrocytes, SYBR Green DNA, 72 h; series mostly up to 28.7 µM
# Outline: as §1
# [11] = system: CP192; experiment: as above; settings: P. falciparum in erythrocytes, SYBR Green DNA, 72 h; series mostly up to 28.7 µM
# Outline: as §1
# [12] = system: CP194; experiment: as above; settings: P. falciparum in erythrocytes, SYBR Green DNA, 72 h; series mostly up to 28.7 µM
# Outline: as §1
# [13] = system: CP201; experiment: as above; settings: P. falciparum in erythrocytes, SYBR Green DNA, 72 h; series mostly up to 28.7 µM
# Outline: as §1
# [14] = system: CP211; experiment: as above; settings: P. falciparum in erythrocytes, SYBR Green DNA, 72 h; series mostly up to 28.7 µM
# Outline: as §1
# [15] = system: CP215; experiment: as above; settings: P. falciparum in erythrocytes, SYBR Green DNA, 72 h; series mostly up to 28.7 µM
# Outline: as §1
# [16] = system: CP217; experiment: as above; settings: P. falciparum in erythrocytes, SYBR Green DNA, 72 h; series mostly up to 28.7 µM
# Outline: as §1
# [17] = system: Nanoluciferase (engineered Oplophorus gracilirostris luciferase); experiment: Primary Nanoluciferase (NLuc) qHTS assay for identification of artifact compounds. (AID 1845222); settings: NLuc-conditioned medium, Nano-Glo luminescence, 5 min; series mostly up to 54.1 µM;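 note: NLuc secreted into diluted conditioned medium of S16 cells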
# Outline: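 S16 cell supernatant NLuc, 1:55; cpds qHTS; 15 min RT dark; Nano-Glo substrate 1:100, 5 min; luminescence; Hill fit of % inhibition.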
# [18] = Primary redox qHTS assay for identification of artifact compounds. (AID 1845223); settings: Amplex Red/HRP redox cycling with DTT, fluorescence; series mostly up to 53.8 µM
# Outline: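 Redox-cycling detection via DTT (250 uM final) oxidation coupled to Amplex Red (25 uM)/HRP (250 mU/mL) in HBSS. 15 min preincubation plus 30 min after DTT, room temperature. Ex/Em 525/598 nm; 4-parameter Hill fit against DMSO and 10 uM DA3003.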
# [19] = qHTS drug screen for cell cycle checkpoint inhibitors in PARPi-resistant BRCA-mutant ovarian cancer cell lines. (AID 1963452; calls by dose curve); settings: PEO1/OlaR viability, CellTiter-Glo luminescence, 96 h, stronger effect = lower value
# Outline: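 PEO1, PEO4 and PEO1/OlaR ovarian cancer cells, 600 per well, exposed 96 h at 37C to a dilution series. Viability read by CellTiter-Glo luminescence, normalized to DMSO and empty wells; activity summarized as Z-AUC.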
# [20] = system: CP203; experiment: qHTS profiling for inhibitors of Plasmodium falciparum proliferation (AID 504749); note: nearly all actives have a fitted effect of over 60% in size; note: potency is the fitted concentration of half-maximal effect; settings: P. falciparum in erythrocytes, SYBR Green DNA, 72 h; series mostly up to 28.7 µM
# Outline: as §1
# [21] = measured here: PEO1 parental Z-AUC
smiles,measurement,setting,value
CN1CCN(CC(=O)N2c3ccccc3C(=O)Nc3cccnc32)CC1,"activity, negative = inhibition",[1]; parasite line A,-7.56% (inactive)
same,"activity, negative = inhibition",[1]; parasite line B,-8.28% (inactive)
same,Potency,[2],inactive
same,Potency,[3],inactive
same,Potency,[4],inactive
same,Potency,[5],inactive
same,Potency,[6],inactive
same,Potency,[7],inactive
same,Potency,[8],inactive
same,Potency,[9],inactive
same,Potency,[10],inactive
same,Potency,[11],inactive
same,Potency,[12],inactive
same,Potency,[13],inactive
same,Potency,[14],inactive
same,Potency,[15],inactive
same,Potency,[16],inactive
CCCN1C[C@H](CSC)C[C@@H]2c3cccc4[nH]cc(c34)C[C@H]21,outcome,[17],inactive
same,outcome,[18],inactive
same,Potency,[2],inactive
same,Potency,[3],11.2 µM (active)
same,Potency,[5],12.6 µM (active)
same,Potency,[7],7.94 µM (active)
same,Potency,[9],inactive
same,Potency,[11],inactive
same,Potency,[13],inactive
same,Potency,[15],inactive
Cc1cc(C)c(/C=C2\C(=O)Nc3ccccc32)[nH]1,Z-AUC,[19],0.918 (inactive)
same,Z-AUC,[19]; [21],0.596
same,Z-AUC,[19]; measured here: PEO4 Z-AUC,0.161
same,"activity, negative = inhibition",[1]; parasite line A,2.71% (inactive)
same,"activity, negative = inhibition",[1]; parasite line B,10.1% (inactive)
same,Potency,[2],inactive
same,Potency,[3],inactive
same,Potency,[4],inactive
same,Potency,[5],inactive
same,Potency,[6],inactive
same,Potency,[7],inactive
same,Potency,[8],inactive
same,Potency,[9],inactive
same,Potency,[10],inactive
same,Potency,[11],inactive
same,Potency,[12],inactive
same,Potency,[13],inactive
same,Potency,[20],inactive
same,Potency,[14],inactive
same,Potency,[15],inactive
same,Potency,[16],inactive
Cc1nnc(SCC2=C(C(=O)O)N3C(=O)[C@@H](NC(=O)Cn4cnnn4)[C@H]3SC2)s1,"activity, negative = inhibition",[1]; parasite line A,11.1% (inactive)
same,"activity, negative = inhibition",[1]; parasite line B,2.94% (inactive)
same,Potency,[2],inactive
same,Potency,[3],inactive
same,Potency,[4],inactive
same,Potency,[5],inactive
same,Potency,[6],inactive
same,Potency,[7],inactive
same,Potency,[8],inactive
same,Potency,[9],inactive
same,Potency,[10],inactive
same,Potency,[11],inactive
same,Potency,[12],inactive
same,Potency,[13],inactive
same,Potency,[20],inactive
same,Potency,[14],inactive
same,Potency,[15],inactive
same,Potency,[16],inactive
COc1ccc2c(c1OC)C(=O)O[C@@H]2[C@H]1c2c(cc3c(c2OC)OCO3)CCN1C,Z-AUC,[19],0.757 (inactive)
same,Z-AUC,[19]; [21],0.922
same,Z-AUC,[19]; measured here: PEO4 Z-AUC,0.499
CC(C)COCC(CN(Cc1ccccc1)c1ccccc1)N1CCCC1 (centres undefined),Z-AUC,[19],1.09 (inactive)
same,Z-AUC,[19]; [21],0.789
same,Z-AUC,[19]; measured here: PEO4 Z-AUC,0.389
same,Potency,[2],inactive
same,Potency,[6],inactive
same,Potency,[8],inactive
same,Potency,[10],inactive
same,Potency,[11],inactive
same,Potency,[12],inactive
same,Potency,[14],inactive
same,Potency,[15],7.57 µM (active)
same,Potency,[16],inactive
CC(=O)OCC1=C(C(=O)O)N2C(=O)[C@@H](NC(=O)Cc3cccs3)[C@H]2SC1,"activity, negative = inhibition",[1]; parasite line A,5.33% (inactive)
same,"activity, negative = inhibition",[1]; parasite line B,13.1% (inactive)
same,Potency,[2],inactive
same,Potency,[3],inactive
same,Potency,[4],inactive
same,Potency,[5],inactive
same,Potency,[6],inactive
same,Potency,[7],inactive
same,Potency,[8],inactive
same,Potency,[9],inactive
same,Potency,[10],inactive
same,Potency,[11],inactive
same,Potency,[12],inactive
same,Potency,[13],inactive
same,Potency,[20],inactive
same,Potency,[14],inactive
same,Potency,[15],inactive
same,Potency,[16],inactive
CCN(CC)CCCN(c1ccccc1)C1Cc2ccccc2C1,Potency,[1]; parasite line A,4.47 µM (active)
same,Potency,[1]; parasite line B,7.08 µM (active)
same,Potency,[2],10 µM (active)
same,Potency,[3],1.78 µM (active)
same,Potency,[4],4.47 µM (active)
same,Potency,[5],4.47 µM (active)
same,Potency,[6],12.6 µM (active)
same,Potency,[7],5.01 µM (active)
same,Potency,[8],11.2 µM (active)
same,Potency,[9],6.31 µM (active)
same,Potency,[10],5.01 µM (active)
same,Potency,[11],10.7 µM (active)
same,Potency,[12],7.57 µM (active)
same,Potency,[13],7.57 µM (active)
same,Potency,[20],6.75 µM (active)
same,Potency,[14],12 µM (active)
same,Potency,[15],8.49 µM (active)
same,Potency,[16],5.62 µM (active)
COC(=O)C1=C(C)NC(C)=C(C(=O)OC(C)(C)CN(C)CCC(c2ccccc2)c2ccccc2)C1c1cccc([N+](=O)[O-])c1 (centres undefined),Potency,[1]; parasite line A,2 µM (active)
same,Potency,[1]; parasite line B,2 µM (active)
same,Potency,[2],2.51 µM (active)
same,Potency,[3],2 µM (active)
same,Potency,[4],2.51 µM (active)
same,Potency,[5],2 µM (active)
same,Potency,[6],2 µM (active)
same,Potency,[7],3.55 µM (active)
same,Potency,[8],4.47 µM (active)
same,Potency,[9],5.01 µM (active)
same,Potency,[10],3.16 µM (active)
same,Potency,[11],9.53 µM (active)
same,Potency,[12],3.79 µM (active)
same,Potency,[13],6.01 µM (active)
same,Potency,[20],4.26 µM (active)
same,Potency,[14],4.78 µM (active)
same,Potency,[15],4.78 µM (active)
same,Potency,[16],3.16 µM (active)
C[N+](C)(C)CCOC(N)=O,"activity, negative = inhibition",[1]; parasite line A,16.8% (inactive)
same,"activity, negative = inhibition",[1]; parasite line B,9.29% (inactive)
same,Potency,[2],inactive
same,Potency,[3],inactive
same,Potency,[4],inactive
same,Potency,[5],inactive
same,Potency,[6],inactive
same,Potency,[7],inactive
same,Potency,[8],inactive
same,Potency,[9],inactive
same,Potency,[10],inactive
same,Potency,[11],inactive
same,Potency,[12],inactive
same,Potency,[13],inactive
same,Potency,[14],inactive
same,Potency,[15],inactive
same,Potency,[16],inactive
O=C(O)CN(CCOCCOCCN(CC(=O)O)CC(=O)O)CC(=O)O,"activity, negative = inhibition",[1]; parasite line A,8.03% (inactive)
same,"activity, negative = inhibition",[1]; parasite line B,13.7% (inactive)
same,Potency,[2],inactive
same,Potency,[3],inactive
same,Potency,[4],inactive
same,Potency,[5],inactive
same,Potency,[6],inactive
same,Potency,[7],inactive
same,Potency,[8],inactive
same,Potency,[9],inactive
same,Potency,[10],inactive
same,Potency,[11],inactive
same,Potency,[12],inactive
same,Potency,[13],inactive
same,Potency,[20],inactive
same,Potency,[14],inactive
same,Potency,[15],inactive
same,Potency,[16],inactive
CN=C(NC#N)NCCSCc1nc[nH]c1C,"activity, negative = inhibition",[1]; parasite line A,-4.42% (inactive)
same,"activity, negative = inhibition",[1]; parasite line B,-7.15% (inactive)
same,Potency,[2],inactive
same,Potency,[3],inactive
same,Potency,[4],inactive
same,Potency,[5],inactive
same,Potency,[6],inactive
same,Potency,[7],inactive
same,Potency,[8],inactive
same,Potency,[9],inactive
same,Potency,[10],inactive
same,Potency,[11],inactive
same,Potency,[12],inactive
same,Potency,[13],inactive
same,Potency,[20],inactive
same,Potency,[14],inactive
same,Potency,[15],inactive
same,Potency,[16],inactive
Nc1c2c(nc3ccccc13)CCCC2O (centres undefined),"activity, negative = inhibition",[1]; parasite line A,-3.4% (inactive)
same,"activity, negative = inhibition",[1]; parasite line B,3.67% (inactive)
same,Potency,[2],inactive
same,Potency,[3],inactive
same,Potency,[4],inactive
same,Potency,[5],inactive
same,Potency,[6],inactive
same,Potency,[7],inactive
same,Potency,[8],inactive
same,Potency,[9],inactive
same,Potency,[10],inactive
same,Potency,[11],inactive
same,Potency,[12],inactive
same,Potency,[13],inactive
same,Potency,[20],inactive
same,Potency,[14],inactive
same,Potency,[15],inactive
same,Potency,[16],inactive
c1cnc(N2CCN(Cc3ccc4c(c3)OCO4)CC2)nc1,"activity, negative = inhibition",[1]; parasite line A,13.8% (inactive)
same,"activity, negative = inhibition",[1]; parasite line B,17.3% (inactive)
same,Potency,[2],inactive
same,Potency,[3],inactive
same,Potency,[4],inactive
same,Potency,[5],inactive
same,Potency,[6],inactive
same,Potency,[7],inactive
same,Potency,[8],inactive
same,Potency,[9],inactive
same,Potency,[10],inactive
same,Potency,[11],inactive
same,Potency,[12],inactive
same,Potency,[13],inactive
same,Potency,[20],inactive
same,Potency,[14],inactive
same,Potency,[15],inactive
same,Potency,[16],inactive
